# Compound activity: PubChem BioAssay, several laboratories
# Mtb UGM inh: Mtb UDP-galactopyranose mutase inhibition; P9WIQ1; purified UGM, fluorescence polarization probe displacement; inhibition, % at 10 µM; 0.06% of 320,000 active; AID 504406; in the data active = inhibition above about 10%, passing the limit was not always enough; inconclusive = no clear call, values can overlap the other calls
# Target sequence (P9WIQ1 whole entry, looked up): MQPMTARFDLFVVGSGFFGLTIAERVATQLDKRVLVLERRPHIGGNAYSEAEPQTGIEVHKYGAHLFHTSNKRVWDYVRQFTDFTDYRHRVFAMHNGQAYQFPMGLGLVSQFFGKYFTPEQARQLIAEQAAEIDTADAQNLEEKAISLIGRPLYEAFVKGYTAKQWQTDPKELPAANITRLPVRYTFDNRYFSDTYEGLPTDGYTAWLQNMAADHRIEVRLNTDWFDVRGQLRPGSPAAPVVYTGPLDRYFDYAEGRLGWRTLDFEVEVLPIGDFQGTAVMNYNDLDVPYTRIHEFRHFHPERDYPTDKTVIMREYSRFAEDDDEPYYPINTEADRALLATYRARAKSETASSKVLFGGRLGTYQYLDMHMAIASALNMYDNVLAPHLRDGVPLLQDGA
# FBA Mtb inh: inhibits M. tuberculosis FBA enzyme; P9WQA3; purified M. tuberculosis FBA, fluorescence read-out; inhibition, % at 1 µM; 2.3% of 360,000 active; AID 588726; in the data active = inhibition above about 27%;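 note: 0% = vehicle and 100% = reference inhibitor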
# GDH-TPI inh: inhibits GDH-TPI coupling enzymes, artifact for Mtb FBA screen; GDH-TPI coupled enzyme counterscreen, NADH absorbance; inhibition, % at 4.8 µM; 1.2% of 360,000 active; in the data active = inhibition above about 30%;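 note: 0% = DMSO wells and 100% = wells lacking the enzyme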
# Mtb bLac sens: beta-lactam sensitization of Mtb H37Rv; inhibition, % at 25 µM; M. tuberculosis H37Rv growth with meropenem, percent inhibition; 0.27% of 330,000 active; call rule not given here;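 note: growth measured after seven days incubation then overnight dye step; 0% = bacteria only wells and 100% = bacteria with antibiotic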
# Rv3671c protease: inhibitors of M. tuberculosis serine protease Rv3671c; AID 2606; inhibition, % at 5.96 µM; P9WHR9; 0.048% of 320,000 active; in the data active = inhibition above about 38%;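 note: extracellular domain of Rv3671c used as enzyme; 0% = enzyme with DMSO and 100% = no enzyme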
# FadD28 binding: M. tuberculosis FadD28 bisubstrate binding inhibition | inhibition, % at 12.5 µM | 0.22% of 360,000 active | FadD28 bisubstrate probe binding, fluorescence polarization; in the data active = inhibition above about 8.5%, passing the limit was not always enough; inconclusive = no clear call, values can overlap the other calls
# * hit, by the source's call; ? = inconclusive; . = no result given; + = active, no number. Rows were chosen to be rich in hits. Some 3.7% of all compounds tested hit in one or more screens of this group.
SMILES,Mtb UGM inh,FBA Mtb inh,GDH-TPI inh,Mtb bLac sens,Rv3671c protease,FadD28 binding
CCCCc1cc(=O)oc2c3c(cc(OCC(=O)NCCCO)c12)OC(C)(C)CC3,1.3,+,10.3,-4.0,-8.3,-2.1
CCN1C(=O)CSc2ccc(C(=O)NCc3ccccc3OC)cc21,0.5,2.2,9.6,-1.4,-5.3,-1.2
O=C(NC1CCSc2ccccc21)c1cc([N+](=O)[O-])ccc1N1CCOCC1 (stereo not drawn),-0.9,-5.0,17.9,0.8,-0.3,-1.6
CCOC(=O)C(=CNc1ccc(N2CCOCC2)cc1)C(=O)OCC,-0.1,-2.9,63.3*,9.1,9.0,-1.9
CCOC(=O)C1=C(O)C(=O)N(c2ccc(S(N)(=O)=O)cc2)C1c1cccc([N+](=O)[O-])c1 (stereo not drawn),-2.5,3.0,31.6*,-5.8,2.9,-1.3
N/C(=N\[N+](=O)[O-])N/N=C/c1ccc(O)cc1,0.6,0.3,36.9*,-1.1,-0.8,-1.3
CC(=O)N1c2ccccc2-c2nc3ccccc3n2C1C (stereo not drawn),-1.0,0.8,11.0,3.1,1.4,-3.3
Cc1ccc(CNc2oc(-c3cccs3)nc2C#N)cc1,-2.2,+,7.4,4.9,0.2,2.4
CC(C)Sc1nsc2nc(=O)c(/C=C3\C=Nc4ccccc43)c(N)n12,0.8,-2.3,14.8,-4.0,-51.4,19.3*
O=C(NCc1ccco1)c1cc2cc3ccc(Cl)cc3nc2o1,0.7,2.2,22.4,66.2,-12.5,-0.6
Cc1cccc(-n2c(=O)c(C#N)cc3c(=O)n4ccccc4nc32)c1,-2.2,+,5.3,5.1,11.0,-4.8
COc1ccc(CCNC(=O)C2CCN(S(=O)(=O)c3ccc(C)cc3)CC2)cc1,2.7,-1.5,-0.5,-8.2,-9.3,-0.9
CCOc1cc(/C=C2\COc3ccccc3C2=O)cc(Br)c1OCC(=O)N(C)C,1.1,-3.4,8.4,99.3,1.1,-2.4
O=C(NNC(=S)NCc1ccco1)c1ccc(Cl)s1,1.7,-1.7,31.0*,-9.0,-4.3,3.0
Nc1nc2ccc(O)cc2s1,1.6,4.9,2.4,-5.2,2.5,0.6
O=C(Nc1cccc(C(F)(F)F)c1)/C(=C\c1ccco1)NC(=O)c1cccs1,2.5,-0.1,34.6*,?,-8.3,-2.1
O=C1c2cc(O)c(O)cc2OC(c2ccc(O)c(O)c2)C1O (stereo not drawn),.,-5.8,31.7*,.,.,-2.9
Cc1ccsc1CN(C)C(=O)CN1C(=O)NC(c2ccccc2)(c2ccccc2)C1=O,1.0,1.9,-1.6,-0.8,-13.9,-3.7
CCOc1cc(/C=N/n2c(C)nnc2C)ccc1O,-2.8,3.1,40.0*,-8.7,2.9,-3.9
COc1cc(F)ccc1-c1csc(C(NC(C)=O)c2cccc(F)c2)n1 (stereo not drawn),.,-3.6,0.9,.,.,-2.7
COc1cccc2sc(N(CCN(C)C)C(=O)/C=C/c3cccs3)nc12,0.3,1.4,32.3*,-5.2,5.2,-3.2
Cc1nn(CC(=O)NC2CCS(=O)(=O)C2)c(C)c1[N+](=O)[O-] (stereo not drawn),-1.5,-1.2,3.4,1.7,2.6,-0.6
Cc1cc(=O)oc2cc3c(cc12)CCCN3,-2.1,+,16.5,-4.0,4.4,0.9
O=C(NCCc1ccc(F)cc1)c1coc(=O)c(Br)c1,0.4,16.7,20.6,-1.4,5.6,-1.7
CN(C)c1ccc(C(=O)c2ccc(N(C)C)c3ccccc23)cc1,0.2,-0.7,34.4*,75.8,-4.2,-0.6
SMILES,Mtb UGM inh,FBA Mtb inh,GDH-TPI inh,Mtb bLac sens,Rv3671c protease,FadD28 binding
COc1cccc(C(C)(O)c2nc(-c3ccc(F)c(Cl)c3)cs2)c1 (stereo not drawn),.,0.8,5.3,.,.,-0.6
O=C(O)c1cccc2cccc(-c3c4ccc(=O)c(O)c-4oc4c(O)c(O)ccc34)c12,.,-1.5,9.5,.,.,43.7*
COCC(C)NC(=O)c1cc2c(ccc3ccccc32)oc1=O (stereo not drawn),0.6,+,9.4,3.9,7.7,-3.7
O=C(Cc1ccc(NC(=O)C2CCN(C(=O)C3CCCCC3)CC2)cc1)Nc1ccc(C(=O)N2CCOCC2)cc1,.,-0.3,4.7,.,.,-3.0
Cc1ccc(NC(=S)NNC(=O)c2ccc(N3CCOCC3)c([N+](=O)[O-])c2)cc1Cl,-1.2,-2.4,20.6,12.5,-0.6,10.8*
Cc1nn(C)c(C)c1/C=C1/SC(=S)NC1=O,-2.2,-3.1,34.5*,-6.3,0.1,0.9
COc1cc(/C=C2\SC(=O)N(CC(=O)Nc3cccc(C)c3)C2=O)ccc1OC(C)C(=O)O (stereo not drawn),-1.1,-0.3,18.4,1.9,-3.1,81.2*
